Assay results published in the supplement of paper PMC6522484.
± gives the standard deviation of the averaged measurements.

Experiments:
DLD1 [1] = test: cell viability (CellTiter-Glo) relative to plate median (fraction of plate median); higher = more viable cells; conditions: 5 µM; treatment time 24 h; reporter: 7TFP
In short: (§1)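 After seeding in 384-well plates, colorectal cancer cell lines carrying stable lentiviral TCF/Wnt firefly luciferase reporters (7TFP or TCF4/Wnt) were left 24 h. Library compounds were then added at a final 5 µM for 24 h. A Tecan F500 reader measured firefly luciferase or CellTiterGlo luminescence on parallel plates, with each well normalised to the plate median by webcellHTS2 (additive, no log transformation), and two independent replicates averaged.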

HCT116 = test: as above; conditions: 5 µM; treatment time 24 h; reporter: TCF4/Wnt
In short: as §1

SW480 [2] = test: as above; conditions: 5 µM; treatment time 24 h; reporter: 7TFP
In short: as §1

DLD1 [3] = test: TCF/Wnt firefly luciferase reporter signal relative to plate median (fraction of plate median); higher = higher Wnt reporter signal; conditions: 5 µM; treatment time 24 h; reporter: 7TFP
In short: as §1

SW480 [4] = test: as above; conditions: 5 µM; treatment time 24 h; reporter: 7TFP
In short: as §1

SMILES: Nc1ccc(S(=O)(=O)Nc2ncccn2)cc1
- cell viability (DLD1 [1]): 0.92 ± 0.032
- cell viability (HCT116): 1.04 ± 0.069
- cell viability (SW480 [2]): 0.9685 ± 0.0021
- TCF/Wnt firefly luciferase reporter signal (DLD1 [3]): 1.05 ± 0.14
- TCF/Wnt firefly luciferase reporter signal (SW480 [4]): 1.01 ± 0.083

SMILES: CC1(C)O[C@H]2CC(=O)OC[C@]23[C@H]2CC[C@@]4(C)[C@H](c5ccoc5)OC(=O)[C@H]5O[C@]54[C@]2(C)C(=O)C[C@@H]13
- cell viability (DLD1 [1]): 1.01 ± 0.045
- cell viability (HCT116): 1.07 ± 0.064
- cell viability (SW480 [2]): 1.05 ± 0.05
- TCF/Wnt firefly luciferase reporter signal (DLD1 [3]): 0.944 ± 0.03
- TCF/Wnt firefly luciferase reporter signal (SW480 [4]): 0.98 ± 0.099

SMILES: C[C@H](N)CO
- cell viability (DLD1 [1]): 0.911 ± 0.034
- cell viability (HCT116): 0.902 ± 0.047
- cell viability (SW480 [2]): 0.93 ± 0.035
- TCF/Wnt firefly luciferase reporter signal (DLD1 [3]): 0.908 ± 0.058
- TCF/Wnt firefly luciferase reporter signal (SW480 [4]): 1.12 ± 0.092

SMILES: CC(C)(C)NC[C@H](O)COc1nsnc1N1CCOCC1
- cell viability (DLD1 [1]): 0.966 ± 0.045
- cell viability (HCT116): 0.992 ± 0.17
- cell viability (SW480 [2]): 0.9705 ± 0.0092
- TCF/Wnt firefly luciferase reporter signal (DLD1 [3]): 0.971 ± 0.084
- TCF/Wnt firefly luciferase reporter signal (SW480 [4]): 1.04 ± 0.042

SMILES: COc1c(-c2coc3cc4c(cc3c2=O)CC(O)C(C)(C)O4)ccc2c1C=CC(C)(C)O2 (stereo not given)
- cell viability (DLD1 [1]): 0.973 ± 0.081
- cell viability (HCT116): 0.973 ± 0.12
- cell viability (SW480 [2]): 1.02 ± 0.079
- TCF/Wnt firefly luciferase reporter signal (DLD1 [3]): 0.869 ± 0.0014
- TCF/Wnt firefly luciferase reporter signal (SW480 [4]): 0.946 ± 0.077
